The supplement of paper PMC6555819

system: LXRa homodimer (NR concentration 270 nM); assay: PBM binding z-score (relative to random genomic background probes); higher = stronger binding; sequences stand for … in GC…GCGATTGACAGCGTAGAATGAAGG
Outline: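 Binding z-scores were set against random background probes. The data came from custom Agilent 4×180K protein-binding microarrays carrying double-stranded probes with 34-nt variable regions, incubated 1 h with ligand-free nuclear receptor dimers. Partner-specific antibodies detected binding, and scanned fluorescence was regression-normalized.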

| Sequence | PBM binding z-score |
| --- | --- |
| TCGAGTAGGTTACCAATGAGGCATTCAGCTTTCT | -0.666 |
| CCTAGTTGGTGAAGGTCACACACGCTATAGGTAC | 1.45 |
| CCTCGGAGGCCAACAGGAGGTCAGAGCTGCCAGA | 1.48 |
| CCTACTGGGCCAAAGGTCATTGAATCCAATGCTC | 3.62 |
| AGTCAACGTTCACTAGGTAACGTAAGATTCAGCT | -0.401 |
| ACTATTAGTTGAGACGAGGGCAACCGATAGGTTG | 0.022 |
| GCATATAGTTAATACAAGGTGAAAGTCCGATTGT | 0.623 |
| TCTAGTTGGTCATAGGTCACACACTCGAAATGCG | 1.99 |
| TGTCAAAGTTCAAAGGTAACGTAAGTATCCACAC | 4.55 |
| CCTTACGGGTCACTAACAGGTTATAGCATTTGGA | 0.54 |
| CGAACTAGGTCAAGGACAGAGAATCTCCGCACGC | -0.0711 |
| GGAACGAGGGCAAAGTTGATACCATCTGTCGACG | 0.172 |
| ATCGAAAGGTCGAAGGTGGGTATACCCACCCGAA | 0.0928 |
| TAGCCTAGGTCATTCACGGGCCAGTATAGAAAGC | 0.702 |
| AATACAGGGTCATCGTAGGACAGAGTACGCACAG | 2.99 |
| TCATATAGTTAAACAGGTGAAAGTCCGTAAGTTA | 0.478 |
| CCAGACACGTGAGAAGGTAACTCAGCCTCGATTA | -0.348 |
| CATCCAAGGTCAATGCTAGGTCAGTGAAAGCATT | 4.36 |
| CCTACGGGGCCATCAGGTCATTGATATCAACGTT | 0.922 |
| CCTACTGGGCCAATGGTCATTGATTCCAATGCTC | -0.691 |

| Sequence | PBM binding z-score |
| --- | --- |
| AATACAGGGTCATCGTAGGCCAGAGTGCGCACAG | 2.47 |
| ATCTCTACGTAACCAAGTTCAGTGAATGCCGAAC | 0.728 |
| TATACAGGGTCAAAGGCCAGAGGACGAATGTCGA | 2.34 |
| TGAATGAGATTAAAGATCAGGGAACGTGGCGTCG | -0.329 |
| GATACAGGGTCAGCTAGAGGCCAGAGAATGGAAA | -0.346 |
| ATACCAAGGTGATCGTGAGCTCGTTGATACTAAC | -0.322 |
| CAAACTAGGTCAACGGAAGGTCAAAGTCCGCATG | 5.99 |
| CAGCCTAGGTCAGGGCCAGTATGGGAGGAACGTT | -0.724 |
| ACAGACCGGTGAGTGAAGGTAACTCAGCTGGACG | -0.654 |
| TCTTGTAGATCAACATGAGGTTAAGAAAGATCGA | 0.535 |
| TAGCCTCGGTCATGGGCCAGTATACCACGCGAAC | 0.0533 |
| CCTACTGGGCGATCAGGTCATTGATATCAACGTT | 0.541 |
| CCATACAGGTGAGAAGGTAACTCAGCCTCGATTA | 0.308 |
| TTACCAAGGTGAAAGGTCGCTGATGCACGCCTTG | -0.188 |
| GCGACTGTGGCAAAGCAGGTTACCATAAGGTTGG | -0.53 |
| TGAATGAGGTTATACGATCAGGGAACGTTGCAAA | -0.238 |
| CCTAGCAGGCCAATCTGGGTCAATCAAGGCTTGA | -0.656 |
| GCTTACGGGGCAAAGGTTATAGCATGAATAGAAT | 0.016 |
| TCTTGTAGATCAACAGGAGGTTAAGGAAGATCGA | -0.0408 |
| TCAGACAGGTGAAGGTAACTAAGGTACGCAGTCG | -0.132 |
